These results are taken from PubChem BioAssay AID1851 (National Center for Advancing Translational Sciences (NCATS), 2009).

Each structure is given as a SMILES string. The campaign covered roughly 16,000 compounds. About 5,100 (32%) were called active. Roughly 25% stayed inconclusive and do not appear here. Some of the results follow. A number with no mark means an inactive call. Calls follow the shape of the dose curve; as a rule, active = well fitted curve in the direction sought with a large enough effect; inconclusive = small, poorly fitted or top-dose-only effect, or effect the other way; inactive = no such curve, though single readings can be large or run the other way.
% is scaled to controls: 0 for no effect and ±100 for the full control effect.

Sequence of Cytochrome P450 3A4 (Homo sapiens) (P08684 whole entry, looked up): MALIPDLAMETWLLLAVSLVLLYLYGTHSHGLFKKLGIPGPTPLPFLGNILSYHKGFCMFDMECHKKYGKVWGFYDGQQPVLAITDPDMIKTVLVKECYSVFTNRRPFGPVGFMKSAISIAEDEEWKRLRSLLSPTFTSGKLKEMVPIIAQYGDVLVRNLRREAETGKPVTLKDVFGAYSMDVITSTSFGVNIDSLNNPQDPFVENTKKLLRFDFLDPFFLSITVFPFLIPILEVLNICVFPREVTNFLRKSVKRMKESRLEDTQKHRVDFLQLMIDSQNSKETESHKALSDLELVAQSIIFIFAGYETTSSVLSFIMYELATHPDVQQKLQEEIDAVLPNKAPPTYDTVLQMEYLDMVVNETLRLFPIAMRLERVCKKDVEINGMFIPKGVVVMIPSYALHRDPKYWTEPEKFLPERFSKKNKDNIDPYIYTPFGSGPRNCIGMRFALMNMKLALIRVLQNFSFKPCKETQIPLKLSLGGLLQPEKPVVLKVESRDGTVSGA

The assay concerns the target Cytochrome P450 3A4 (Homo sapiens) (UniProt P08684). The assay can be described thus: Cytochrome panel assay with activity outcomes. The conditions noted are these: recombinant CYP, pro-luciferin dealkylation, luminescence, p450-cyp3a4; series mostly up to 57.1 µM; activity, negative = inhibition: at the top concentration.
Take `C/C(=N\NC(N)=O)c1ccc(Cl)cc1`: the activity, negative = inhibition was -0.483% [at 11.4 µM].

Regarding `CC(=O)NC(CCS(C)(=O)=O)C(=O)Nc1c(F)cccc1F` (stereo not drawn), the “activity, negative = inhibition” value was -3.35%.

On to `CCN1C(=O)CC(N2CCN(CC(=O)NC(C)C)CC2)C1=O` (stereo not drawn), for which the “activity, negative = inhibition” value is 1.59%. On to `CS(=O)(=O)Nc1cccc(-c2ccc3ncnc(Nc4ccc(F)cc4)c3c2)c1`, for which the AC50 was 7.94 µM (active).

Take `CCOC(=O)c1c(NC(=O)Cn2cc([N+](=O)[O-])cn2)sc2c1CCC2`: the AC50 was 10 µM (active).

Consider `C=CCSc1nc2ccccc2n1C(=O)/C=C/c1cc(OC)c(OC)c(OC)c1`, for which the AC50 is 7.94 µM (active).

For the compound `Nc1nnc(C(c2ccccc2)c2ccccc2)s1`, the “activity, negative = inhibition” value is 13.5%.

The term AC50 denotes the midpoint of the concentration-response curve, whichever way the signal moves.

In the case of `CCCc1c(-c2ccc(O)cc2)nn(-c2ccc(O)cc2)c1-c1ccc(O)cc1`, the AC50 is 2.51 µM (active).

As to `COC(=O)Cn1c(=N)n(CCN2CCCCC2)c2ccccc21`, the “activity, negative = inhibition” value was 1.03%.

On to `c1ccc(-c2nnc(SCCC3OCCCO3)o2)cc1`, for which the “activity, negative = inhibition” value is -12.2%.

For the compound `O=C(O)c1nnsc1-c1ccc(-c2snnc2C(=O)O)cc1`, the activity, negative = inhibition was -0.252% [at 11.4 µM].

As for `Cc1cc(Cl)ccc1OCCCC(=O)N1CCN(C)CC1`, the AC50 was 12.6 µM (active).

On to `COc1cccc(CNC(=O)CCNC(=O)Cn2ccc3ccccc3c2=O)c1`, for which the AC50 was 14.1 µM (active).

Regarding `CC(C)CO/N=C1/C[C@@H](O)[C@@H](O)[C@@H]2[C@@H]3C(=O)N(C[C@@H]4CCCO4)C(=O)[C@H]3CC[C@H]12`, the activity, negative = inhibition is -0.365% [at 11.4 µM].

For `CCOC(=O)C(=Cc1ccc(F)cc1)C(=O)OCC`, the “activity, negative = inhibition” value was 11.9%.

`COc1cccc(CSCC(=O)O)c1`: the activity, negative = inhibition is -5.22% [at 11.4 µM].

In the case of `CCCc1nc2ccccc2c(C(=O)OCC(=O)Nc2cccc(S(=O)(=O)N3CCOCC3)c2)c1CC`, the activity, negative = inhibition is -27.2% [at 2.29 µM].

With `CCN=C(N)CSS(=O)(=O)O`, the activity, negative = inhibition is -8.49% [at 11.4 µM].

Turning to `O=C(NC(=S)NNC(=O)c1cccs1)c1ccco1`, the activity, negative = inhibition is -0.791% [at 2.29 µM].

Regarding `CCNc1ncc2nc(-c3ccc(F)cc3)c(=O)n(CCC#N)c2n1`, the “activity, negative = inhibition” value was -24.5%.

`C[C@@H](NC(=O)/C(C#N)=C/c1ccc(O)c(O)c1)c1ccccc1`: the AC50 was 15.8 µM (active).

Consider `NCCCC(=O)O`, for which the “activity, negative = inhibition” value is -1.16%.

As for `COCCn1c(=O)c(-c2cccs2)nc2cnc(Oc3ccccc3)nc21`, the AC50 was 20 µM (active).

Regarding `CCOc1cc(CNCCO)c(Cl)cc1OCC(=O)NCCc1ccccc1`, the AC50 was 0.794 µM (active).

For the compound `C[C@H](NC(=O)/C(C#N)=C/c1ccc(O)c(O)c1)c1ccccc1`, the AC50 was 3.16 µM (active).

On to `CCOC(=O)C1CCN(C(=O)C2CCN(c3nc4ccc(OC)cc4s3)CC2)CC1`, for which the “activity, negative = inhibition” value was 18.5%.

Regarding `CCNc1ncc2nc(-c3ccc(F)cc3)c(=O)n(CCOC)c2n1`, the “activity, negative = inhibition” value was 13.3%.

On to `Cc1ccc(/C=N/n2c(COc3ccccc3)n[nH]c2=S)s1`, for which the “activity, negative = inhibition” value is 14.5%.

For the compound `O=C1C=C[C@@H](O)[C@H]2[C@@H]3C(=O)N(c4cccc(Oc5ccccc5)c4)C(=O)[C@@H]3CC[C@H]12`, the activity, negative = inhibition is -11.6% [at 11.4 µM].

Consider `O=C(Nc1ccc(Nc2ccc3c(c2)C(=O)c2ccccc2C3=O)c2c1C(=O)c1ccccc1C2=O)c1ccccc1`, for which the activity, negative = inhibition was -7.98% [at 11.4 µM].

For `O=c1c(-c2ccc(Cl)cc2)nc2cnc(N3CCOCC3)nc2n1C1CC1`, the “activity, negative = inhibition” value was -0.899%.

For the compound `COc1cc(C2C(C#N)=C(N)N(c3sc4c(c3C#N)CCCC4)C3=C2C(=O)CC(C)(C)C3)cc(OC)c1OC` (stereo not drawn), the AC50 was 0.501 µM (active).

Turning to `O=C(Nc1nnc(C2CC2)s1)C1Cc2ccccc2CN1S(=O)(=O)c1ccccc1F` (stereo not drawn), the AC50 is 7.08 µM (active).

Turning to `COc1ccc(/C=N/n2cnc3c([nH]c4ccc(Br)cc43)c2=O)cc1CN1CCOCC1`, the AC50 is 5.01 µM (active).

With `CCOc1ccc(N2C(=O)c3cccnc3C2=O)cc1`, the “activity, negative = inhibition” value was -13.3%.

Consider `Cc1cc(NC(=S)Nc2ccccc2)ccc1Br`, for which the AC50 was 20 µM (active).

On to `Cn1c(=O)c(-c2ccccc2)nc2cnc(N3CCNCC3)nc21`, for which the “activity, negative = inhibition” value is -28%.

As for `COc1c(Cl)cc(Cl)cc1CNCCNCC(C)O` (stereo not drawn), the “activity, negative = inhibition” value was 15.3%.

With `COc1ccc(-n2c(=O)c(C)nc3cnc(Nc4ccccc4)nc32)cc1`, the half-maximal activity concentration (AC50) is 12.6 µM (active).

`COc1ccc(-n2nc(C(=O)NCC(=O)Nc3ccccn3)c3ccccc3c2=O)cc1`: the AC50 was 3.55 µM (active).

For the compound `COCCn1c(=O)c(-c2cccs2)nc2cnc(N(C)C)nc21`, the AC50 is 7.94 µM (active).

For `COC(=O)CNC(=O)CN1C(=O)N(c2ccccc2)C(N(O)C(=O)Nc2ccccc2)C1(C)C` (stereo not drawn), the “activity, negative = inhibition” value is 27.6%.

`O=C(Cn1cnc([N+](=O)[O-])n1)N/N=C/c1ccccc1O`: the AC50 result is “inactive”.

On to `O=c1c(-c2ccccc2)nc2cncnc2n1Cc1ccccc1Cl`, for which the “activity, negative = inhibition” value is -26.7%.

In the case of `C=CC[C@@H]1C=C[C@H](O/N=C(\C)CCN2CCc3nc(-c4ccccc4)c(-c4ccccc4)cc3C2)[C@H](CO)O1`, the AC50 is 3.98 µM (active).

Turning to `O=C(NCCN1CCOCC1)c1csc2c1CCCCC2`, the activity, negative = inhibition was -7.18% [at 2.29 µM].

With `CCc1ccccc1NC(=S)NCc1ccc2c(c1)OCO2`, the AC50 is 4.47 µM (active).

On to `CCOC(=O)C1=C(C)NC(=O)NC1c1ccoc1` (stereo not drawn), for which the activity, negative = inhibition is 15% [at 2.29 µM].
